High-throughput results as filed in PubChem.
ssDAF-12 act: S. stercoralis DAF-12 activation, primary screen | HEK293 ssDAF-12/GRIP1 lit1-tk-luc reporter, luminescence; % of 3 µM dafachronic acid response | activation, % at 6.8 µM | hit rate 1% among 370,000 | AID 652126;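 active = activation above the mean over all tested compounds plus 3 SD, cut at about 0.9% in these data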;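 also: 0% = DMSO-only wells and 100% = 3 µM delta7-dafachronic acid wells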
DAX1 inh-1: inhibitors of DAX1 repression of SF-1 activated StAR promoter. HEK293T StAR-luciferase reporter, SF-1/DAX-1 repression relief. AID 652010. hit rate 1.1% among 370,000. inhibition, % at 6.8 µM;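 active = inhibition above the mean over all tested compounds plus 3 SD, cut at about 3.6% in these data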;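 also: 0% = DAX-1 cells with DMSO and 100% = cells lacking DAX-1 with DMSO; higher inhibition means more luminescence from relief of DAX-1 repression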
hgDAF-12 ag: hgDAF-12 agonism, primary luciferase screen; hit rate 1.8% among 370,000; AID 687014; HEK293 GAL4-hgDAF12 UAS-luciferase reporter, agonist luminescence; normalized to butyrate control; activation, % at 6.8 µM;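 active = activation above a cutoff set at the mean of all screened compounds plus 3 SD, cut at about 10% in these data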;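 also: 0% = DMSO wells and 100% = sodium butyrate wells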
hcDAF-12 act: activates DAF-12 receptor from parasite H. contortus; HEK293 hcDAF-12 lit1-tk-luc reporter, luminescence; 0% DMSO, 100% Δ7-dafachronic acid; activation, % at 6.8 µM; hit rate 1.4% among 370,000;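 active = activation above the mean of all tested compounds plus 3 SD, cut at about 5.5% in these data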;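 also: 100% = response to 3 µM Δ7-dafachronic acid high control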
GAA850 FXN act: frataxin GAA850 promoter activation. HEK293 lucGAA850 FXN promoter luciferase reporter, 24 h; percent of 10 µM SAHA response. activation, % at 6 µM. hit rate 0.56% among 360,000;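 active = activation above the average of all compounds screened plus 3 SD, cutoff fixed separately per campaign, cut at about 7.5% in these data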;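 also: 0% = DMSO wells and 100% = 10 µM SAHA wells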
DAX1 inh-2: NR0B1 (DAX1) inhibition; HEK293 Gal4-DAX1 luciferase reporter, luminescence; P51843; inhibition, % at 6.75 µM; hit rate 0.99% among 340,000;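 active = inhibition above the mean over all tested compounds plus 3 SD, cut at about 4.2% in these data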;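 also: 0% = DAX1-transfected cells with DMSO and 100% = empty-vector control cells with DMSO; inhibition shows as a rise in luminescence from relieved DAX1 repression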
LXR ag: activates human LXR-beta, counter-screen for hcDAF-12 agonists; shares compounds with hcDAF-12 act; HEK293 Gal4-LXR tk-luc reporter, luminescence, 24 h; normalized: DMSO 0%, positive control 100%; activation, % at 6.8 µM; 3,400 tested, under 10 active;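 active = mean percent activation of the reporter above a cutoff set as the average over tested compounds plus their standard deviation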
Target sequence (P55055 whole entry, looked up, the tested form may be a part): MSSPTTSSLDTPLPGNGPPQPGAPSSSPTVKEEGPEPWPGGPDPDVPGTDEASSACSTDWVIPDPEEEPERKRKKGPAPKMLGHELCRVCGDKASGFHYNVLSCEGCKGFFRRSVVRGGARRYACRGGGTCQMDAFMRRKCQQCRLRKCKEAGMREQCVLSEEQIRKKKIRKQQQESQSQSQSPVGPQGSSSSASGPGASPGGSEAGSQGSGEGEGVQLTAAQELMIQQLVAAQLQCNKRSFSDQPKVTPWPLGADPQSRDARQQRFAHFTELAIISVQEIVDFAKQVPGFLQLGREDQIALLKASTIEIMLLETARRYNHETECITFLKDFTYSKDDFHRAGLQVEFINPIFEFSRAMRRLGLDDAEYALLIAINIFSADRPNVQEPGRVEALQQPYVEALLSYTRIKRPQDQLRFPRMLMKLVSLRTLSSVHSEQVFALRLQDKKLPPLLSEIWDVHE
hcDAF12 ag: confirmation of H. contortus DAF-12 agonists; HEK293 hcDAF-12 lit1-tk-luc reporter, luminescence; % of Δ7-dafachronic acid response; hit rate 61% among 3,400; shares compounds with hcDAF-12 act; AID 743032; activation, % at 6.8 µM;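 active = mean activation across triplicate tests above the threshold derived from the earlier primary screen, cut at about 5.5% in these data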;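 also: 0% = DMSO only wells and 100% = 3 µM Δ7-dafachronic acid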
hgDAF12 ag: confirmation of H. glycines DAF-12 agonists. shares compounds with hgDAF-12 ag. HEK293 GAL4-hgDAF12 luciferase reporter, agonist mode; percent of butyrate response. activation, % at 6.8 µM. hit rate 80% among 3,300. AID 743050;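 active = mean activation over triplicate wells above the hit cutoff derived from the earlier primary screen, cut at about 11% in these data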;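 also: 0% = DMSO low control and 100% = 2 mM sodium butyrate high control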
LXRb DAF12 ctr: counter-screen for DAF-12 agonists: agonists of human LXR-beta. shares compounds with hgDAF-12 ag. HEK293 Gal4-LXR luciferase reporter, 24 h. activation, % at 6.8 µM. 3,300 tested, under 10 active. AID 743051;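 active = mean activation of the triplicate above a set limit carried over from the primary screen, none filed active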
Numbers without * were called inactive; . = no result given. In the library only some 4.5% were active in any assay of this set; here they are far more common.

SMILES	ssDAF-12 act	DAX1 inh-1	hgDAF-12 ag	hcDAF-12 act	GAA850 FXN act	DAX1 inh-2	LXR ag	hcDAF12 ag	hgDAF12 ag	LXRb DAF12 ctr
O=C(Nc1ccc(N2CCCC2)cc1)c1cccc(Cl)c1Cl	-1	0	7	0	0	0	.	.	.	.
COc1ccc(N2CCN(CCNS(=O)(=O)c3ccccc3[N+](=O)[O-])CC2)cc1	-1	-1	-2	-4	.	.	.	.	.	.
CC(C)c1ccc(NC(=O)c2ccc(NS(C)(=O)=O)cc2)cc1	-1	0	2	-1	-1	-1	.	.	.	.
O=C(NC1=NCCS1)c1ccc(Cl)c(Cl)c1	1	3	20*	9.2*	5	5.4*	1	7.5*	18*	1
CC(=O)Nc1cccc(-c2csc(Nc3ccc(C)cn3)n2)c1	1	5.5*	17*	13*	4	0	2	8.3*	21*	1
O=C(Nc1nc2ccccc2[nH]1)c1cccc(F)c1	2.3*	2	17*	13*	1	0	2	12*	18*	1
Cc1ccc(/C=C/c2ccc3cccc(O)c3n2)s1	1.5*	1	18*	8.9*	4	4	1	15*	16*	1
COc1ccc(C(=O)c2coc3ccc(OC(C)=O)cc23)cc1	0	2	14*	7.3*	5	-1	2	8.1*	23*	1
COC(=O)c1c[nH]c2c1-c1cc(C(=O)OCc3ccccc3)n(S(=O)(=O)c3ccc(C)cc3)c1C(=O)C2=O	0	1	-2	2	-1	-1	.	.	.	.
Cc1cc(C)cc(N2Cc3ccccc3C2)c1	-1	1	-3	0	0	0	.	.	.	.
O=C(CCS(=O)(=O)c1ccc(Br)cc1)NC1CCCC1	.	.	.	.	-2	0	.	.	.	.
O=C(NCc1ccco1)C1CCCN(c2ncccn2)C1 (stereo not given)	-1	0	3	-3	.	.	.	.	.	.
COc1cccc(NC(=O)Nc2ccc(Cc3ccncc3)cc2)c1	-1	0	9	-2	2	-1	.	.	.	.
CC1(C)CC(/C=C/c2ccccc2)=Nc2ccccc2N1	1.8*	2	19*	7.6*	5	6.0*	0	2	10	0
O=C1c2ccccc2C(=O)N1CCOc1ccccc1	1.2*	3	14*	6.9*	2	2	1	8.8*	17*	0
O=C(/C=C/c1ccccc1O)c1ccccc1	-1	-1	3	0	1	1	.	.	.	.
C/C(=N\Nc1ncc(Cl)cc1Cl)c1ccc(OC(F)F)cc1	-1	1	20*	6.6*	1	0	0	-1	0	0
CC(=O)Nc1cccc(/C(C)=N/Nc2nc3ccccc3s2)c1	0	3	15*	4	3	3	.	.	13*	1
N/C(=N\OC(=O)c1ccc(Cl)cc1)c1[nH]ncc1Br	1	3	19*	12*	0	3	2	7.3*	21*	1
CCCCNC(=O)C1(C(=O)C2CC2)CC(c2ccccc2C(F)(F)F)=NO1 (stereo not given)	0	-1	-2	5	.	.	.	.	.	.
C/C=C/C(=O)N1CCc2cc(S(=O)(=O)N(C)Cc3ccco3)ccc21	-1	-1	2	1	.	.	.	.	.	.
Cn1c2ccccc2c2ncn(CCCN3CCOCC3)c(=O)c21	0	0	0	5	-1	2	.	.	.	.
CCCCc1nnc(NC(=O)c2ccc3c(=O)n4c(nc3c2)CCC4)s1	-1	0	2	-2	1	0	.	.	.	.
O=C(c1ccccc1)c1coc2ccc(O)c(Cl)c12	0	1	5	2	5	3	.	.	.	.
COc1ccc(Cn2c(-c3ccccc3)nc3c(c(=O)c4ccccc4n3C)c2=O)cc1	-1	0	-2	3	0	1	.	.	.	.
SMILES	ssDAF-12 act	DAX1 inh-1	hgDAF-12 ag	hcDAF-12 act	GAA850 FXN act	DAX1 inh-2	LXR ag	hcDAF12 ag	hgDAF12 ag	LXRb DAF12 ctr
Cc1ccc(C(=O)c2c3ccc([N+](=O)[O-])cc3[n+]([O-])n2CCCC(N)=O)cc1	0	0	-3	2	1	0	.	.	.	.
COc1ccc(/C(=N/Nc2ncnc3ccccc23)C(=O)O)cc1	1.8*	2	16*	11*	6	1	0	7.5*	16*	1
CCc1ccccc1NC(=O)c1cc(C)nn1-c1ccccc1	-1	-1	0	-1	.	.	.	.	.	.
O=C(O)c1ccc(N/N=C/c2ccc(F)c(F)c2)cc1	1	4	18*	11*	3	-2	2	8.2*	16*	1
CC(=O)Nc1cccc(/C(C)=N/NC(=O)c2cccs2)c1	0	2	18*	6.7*	6	4	0	1	1	0
COc1cccc(C(=O)O/N=C(\N)c2ccc(C)cc2)c1	0	2	16*	9.7*	6	4.5*	1	7.2*	20*	1
CCOC(=O)/C(=N\Nc1ncnc2ccccc12)c1ccc(OC)cc1	2.4*	3	18*	17*	1	1	2	11*	17*	1
Oc1ccc(C=NNc2nc3ccccc3s2)c(O)c1	1.8*	2	13*	9.6*	0	3	2	5	11*	1
Cc1ccc2nc(-c3ccc(O)cc3)oc2c1	2.2*	3	19*	9.0*	4	0	2	7.2*	21*	1
CN1CCSc2ccc(C(=O)Nc3cc(F)ccc3F)cc21	1.1*	4.3*	20*	7.2*	7	9.5*	2	4	18*	1
CCc1ccc(N2C(=O)Nc3ccccc3C2(O)C(=O)N2CCN(c3ccccn3)CC2)cc1 (stereo not given)	-1	3	4	0	-4	0	.	.	.	.
O=C1c2ccccc2CN1c1ccccc1	-1	1	6	2	6	-1	.	.	.	.
